Laboratory results published in PubChem BioAssay (NCI).
Compounds without any hit were thinned out: in the full panel of roughly 83,000, 20% have a hit.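 Method: cells in 96-well plates; compound added at one concentration; 48 h incubation; percent growth measured; values under 10 scored active.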

Key:
Assay in all cases: NCI-60 one-dose screen, 48 h (100 = growth as untreated, 0 = no growth, -100 = all killed)
Conditions in all cases: 10 µM unless noted
NCI-H23 lung = tested on: NCI-H23 lung
NCI-H226 lung = tested on: NCI-H226 lung
NCI-H322M lung = tested on: NCI-H322M lung
HOP-62 NSCLC = tested on: HOP-62 NSCLC
HOP-92 NSCLC = tested on: HOP-92 NSCLC
A549/ATCC NSCLC = tested on: A549/ATCC NSCLC
786-0 renal = tested on: 786-0 renal
COLO 205 colon = tested on: COLO 205 colon
DU-145 prostate = tested on: DU-145 prostate
K-562 leukemia = tested on: K-562 leukemia
MALME-3M melanoma = tested on: MALME-3M melanoma
MDA-MB-231 breast = tested on: MDA-MB-231 breast
RXF 393 renal = tested on: RXF 393 renal
SF-268 CNS = tested on: SF-268 CNS
SF-295 CNS = tested on: SF-295 CNS
SF-539 CNS = tested on: SF-539 CNS
UACC-257 melanoma = tested on: UACC-257 melanoma
M14 melanoma = tested on: M14 melanoma
NCI-H522 lung = tested on: NCI-H522 lung
NCI-H460 lung = tested on: NCI-H460 lung

Measured: growth

CC(C)CSc1nc(NN)c(C#N)c(-c2ccccc2)n1
inactive: NCI-H23 lung 99.7% | NCI-H226 lung 89.1% | NCI-H322M lung 89.5% | HOP-62 NSCLC 94.1% | HOP-92 NSCLC 108% | A549/ATCC NSCLC 105% | 786-0 renal 98.4% | COLO 205 colon 111% | DU-145 prostate 103% | K-562 leukemia 94.5% | MALME-3M melanoma 118% | MDA-MB-231 breast 107% | RXF 393 renal 90.1% | SF-268 CNS 84.6% | SF-295 CNS 88.1% | SF-539 CNS 94.5% | UACC-257 melanoma 110% | M14 melanoma 107%

CCc1cnc(=S)n(-c2ccccc2)c1
inactive: NCI-H23 lung 88.5% | NCI-H226 lung 110% | NCI-H322M lung 117% | HOP-62 NSCLC 103% | HOP-92 NSCLC 97.8% | NCI-H522 lung 105% | A549/ATCC NSCLC 98.3% | 786-0 renal 99.9% | COLO 205 colon 120% | DU-145 prostate 104% | K-562 leukemia 117% | MDA-MB-231 breast 107% | RXF 393 renal 129% | SF-268 CNS 100% | SF-539 CNS 101% | UACC-257 melanoma 120% | M14 melanoma 106%

CC(=O)Nc1ccc(/C=C/C(=O)c2ccccc2)cc1
inactive: NCI-H23 lung 102% | NCI-H226 lung 102% | NCI-H322M lung 120% | HOP-62 NSCLC 97.1% | HOP-92 NSCLC 74.7% | NCI-H522 lung 68.1% | A549/ATCC NSCLC 92.6% | 786-0 renal 98.5% | COLO 205 colon 112% | DU-145 prostate 86.6% | K-562 leukemia 36.7% | MALME-3M melanoma 120% | MDA-MB-231 breast 104% | RXF 393 renal 68.2% | SF-268 CNS 89.1% | SF-295 CNS 106% | SF-539 CNS 96.6% | UACC-257 melanoma 89.3% | M14 melanoma 97.7%

COc1ccc(OC)c(C2OC(c3ccc4ccccc4c3O)=NN2C(C)=O)c1 (stereo unspecified)
inactive: NCI-H23 lung 80% | NCI-H226 lung 87.1% | NCI-H322M lung 77.5% | HOP-62 NSCLC 65.4% | NCI-H460 lung 43% | NCI-H522 lung 35.6% | A549/ATCC NSCLC 56.5% | 786-0 renal 81.9% | COLO 205 colon 77.1% | DU-145 prostate 77.8% | K-562 leukemia 31.3% | MALME-3M melanoma 43.8% | MDA-MB-231 breast 91.1% | RXF 393 renal 53.1% | SF-268 CNS 80.3% | SF-539 CNS 65.5% | UACC-257 melanoma 57.6% | M14 melanoma 54.6%

Cc1ccc(S(=O)(=O)NCCNc2nccc(-c3c(-c4ccc(O)cc4)nc4sccn34)n2)cc1
inactive: NCI-H23 lung 95.1% | NCI-H226 lung 98.8% | NCI-H322M lung 110% | HOP-62 NSCLC 113% | NCI-H460 lung 106% | NCI-H522 lung 84% | A549/ATCC NSCLC 94.1% | 786-0 renal 97.3% | COLO 205 colon 104% | DU-145 prostate 102% | K-562 leukemia 81.7% | MALME-3M melanoma 95.6% | MDA-MB-231 breast 97.7% | RXF 393 renal 92.2% | SF-268 CNS 95.6% | SF-539 CNS 107% | UACC-257 melanoma 108% | M14 melanoma 93.3%

O=C(CSc1nc2ccccc2[nH]1)c1ccc(N2CCOCC2)cc1
inactive: NCI-H23 lung 92.9% | NCI-H226 lung 97.6% | NCI-H322M lung 99.5% | HOP-62 NSCLC 104% | NCI-H460 lung 104% | A549/ATCC NSCLC 102% | 786-0 renal 96.4% | COLO 205 colon 117% | DU-145 prostate 107% | K-562 leukemia 99.5% | MALME-3M melanoma 100% | MDA-MB-231 breast 103% | RXF 393 renal 98.1% | SF-268 CNS 103% | SF-295 CNS 96.8% | SF-539 CNS 100% | UACC-257 melanoma 102% | M14 melanoma 106%

CCOC(=O)c1c(NS(=O)(=O)c2ccc(C)cc2)sc2c1CCC1(C2)OCCO1
inactive: NCI-H23 lung 94.2% | NCI-H226 lung 85.8% | NCI-H322M lung 99.8% | HOP-62 NSCLC 90.7% | HOP-92 NSCLC 77.1% | NCI-H522 lung 79.6% | A549/ATCC NSCLC 103% | 786-0 renal 99.3% | COLO 205 colon 115% | DU-145 prostate 114% | K-562 leukemia 89.5% | MALME-3M melanoma 114% | MDA-MB-231 breast 99.7% | RXF 393 renal 103% | SF-268 CNS 93.6% | SF-295 CNS 93.1% | SF-539 CNS 93.7% | UACC-257 melanoma 96.2% | M14 melanoma 104%

CCOC(=O)CC(=O)OC
inactive: NCI-H23 lung 106% | NCI-H226 lung 101% | NCI-H322M lung 111% | HOP-62 NSCLC 102% | HOP-92 NSCLC 96.4% | NCI-H522 lung 90.2% | A549/ATCC NSCLC 101% | 786-0 renal 101% | COLO 205 colon 101% | DU-145 prostate 118% | K-562 leukemia 103% | MALME-3M melanoma 114% | MDA-MB-231 breast 121% | RXF 393 renal 114% | SF-268 CNS 111% | SF-295 CNS 110% | SF-539 CNS 95.7% | UACC-257 melanoma 96.9% | M14 melanoma 96.1%
